Results: PubChem BioAssay (NCATS)
Inconclusive results are not listed. The source made the active and inactive calls. Calls follow the shape of the dose curve; as a rule, active = well fitted curve in the direction sought with a large enough effect; inconclusive = small, poorly fitted or top-dose-only effect, or another doubt; inactive = no such curve, though single readings can be large; an effect the other way counts as inactive or inconclusive.

Tests used:
[1] = molecular target: ATP-dependent 6-phosphofructokinase (Trypanosoma brucei brucei) (UniProt O15648); experiment: qHTS Assay to Find Inhibitors of T. brucei phosphofructokinase: hit validation (AID 492961);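 also: luminescence reports ADP formed as PFK phosphorylates fructose-6-phosphate with ATP; % is scaled to controls: 0 for no effect and ±100 for the full control effect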
Chain of ATP-dependent 6-phosphofructokinase (Trypanosoma brucei brucei) (O15648 whole entry, looked up): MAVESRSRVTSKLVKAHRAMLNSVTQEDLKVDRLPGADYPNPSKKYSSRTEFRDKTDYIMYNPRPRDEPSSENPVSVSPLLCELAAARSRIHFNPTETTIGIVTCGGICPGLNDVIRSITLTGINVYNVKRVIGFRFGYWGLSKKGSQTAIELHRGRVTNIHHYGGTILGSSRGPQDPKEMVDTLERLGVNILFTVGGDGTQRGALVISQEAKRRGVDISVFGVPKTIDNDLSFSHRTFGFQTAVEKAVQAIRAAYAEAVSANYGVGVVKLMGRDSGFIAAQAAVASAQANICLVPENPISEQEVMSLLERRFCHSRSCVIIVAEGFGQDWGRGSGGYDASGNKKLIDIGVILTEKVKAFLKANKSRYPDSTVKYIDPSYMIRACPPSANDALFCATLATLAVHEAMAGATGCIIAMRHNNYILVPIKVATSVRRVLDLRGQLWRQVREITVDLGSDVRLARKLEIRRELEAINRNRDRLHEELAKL
Summary of the method: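 Measures ADP output of PFK (1.25 nM) at 0.1 mM ATP, 0.5 mM F6P, pH 8.0 TEA buffer with 5 mM MgCl2. No-enzyme wells define full inhibition; uninhibited enzyme wells define zero.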

[2] = qHTS profiling for inhibitors of Plasmodium falciparum proliferation (AID 504749); also: nearly all actives have a fitted effect of over 60% in size; also: potency is read from the fitted curve at half-maximal effect;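 as to activity, negative = inhibition: 0% = DMSO vehicle and full inhibition = artemisinin control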; conditions: P. falciparum in erythrocytes, SYBR Green DNA, 72 h
Summary of the method: (§1)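 Three-day growth assay of blood-stage parasites in erythrocytes (0.3% parasitemia, 2.5% hematocrit) at 37 C, 5% CO2, quantified by SYBR Green DNA staining after overnight detergent lysis.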

[3] = system: 3D7; experiment: as above; conditions: P. falciparum in erythrocytes, SYBR Green DNA, 72 h; series mostly up to 28.7 µM
Summary of the method: as §1

[4] = system: 7G8; experiment: as above; conditions: P. falciparum in erythrocytes, SYBR Green DNA, 72 h; series mostly up to 28.7 µM
Summary of the method: as §1

[5] = system: AS120; experiment: as above; conditions: P. falciparum in erythrocytes, SYBR Green DNA, 72 h; series mostly up to 28.7 µM
Summary of the method: as §1

[6] = system: ATS189; experiment: as above; conditions: P. falciparum in erythrocytes, SYBR Green DNA, 72 h; series mostly up to 28.7 µM
Summary of the method: as §1

[7] = system: CP185; experiment: as above; conditions: P. falciparum in erythrocytes, SYBR Green DNA, 72 h; series mostly up to 28.7 µM
Summary of the method: as §1

[8] = system: CP191; experiment: as above; conditions: P. falciparum in erythrocytes, SYBR Green DNA, 72 h; series mostly up to 28.7 µM
Summary of the method: as §1

[9] = system: CP192; experiment: as above; conditions: P. falciparum in erythrocytes, SYBR Green DNA, 72 h; series mostly up to 28.7 µM
Summary of the method: as §1

[10] = system: CP194; experiment: as above; conditions: P. falciparum in erythrocytes, SYBR Green DNA, 72 h; series mostly up to 28.7 µM
Summary of the method: as §1

[11] = system: CP201; experiment: as above; conditions: P. falciparum in erythrocytes, SYBR Green DNA, 72 h; series mostly up to 28.7 µM
Summary of the method: as §1

[12] = system: CP203; experiment: as above; conditions: P. falciparum in erythrocytes, SYBR Green DNA, 72 h; series mostly up to 28.7 µM
Summary of the method: as §1

[13] = system: CP247; experiment: as above; conditions: P. falciparum in erythrocytes, SYBR Green DNA, 72 h; series mostly up to 28.7 µM
Summary of the method: as §1

[14] = system: CP286; experiment: as above; conditions: P. falciparum in erythrocytes, SYBR Green DNA, 72 h; series mostly up to 28.7 µM
Summary of the method: as §1

[15] = system: CP291; experiment: as above; conditions: P. falciparum in erythrocytes, SYBR Green DNA, 72 h; series mostly up to 28.7 µM
Summary of the method: as §1

[16] = system: CP305; experiment: as above; conditions: P. falciparum in erythrocytes, SYBR Green DNA, 72 h; series mostly up to 28.7 µM
Summary of the method: as §1

[17] = system: DFO2036; experiment: as above; conditions: P. falciparum in erythrocytes, SYBR Green DNA, 72 h; series mostly up to 28.7 µM
Summary of the method: as §1

[18] = system: DIV30; experiment: as above; conditions: P. falciparum in erythrocytes, SYBR Green DNA, 72 h; series mostly up to 28.7 µM
Summary of the method: as §1

[19] = system: HB3; experiment: as above; conditions: P. falciparum in erythrocytes, SYBR Green DNA, 72 h; series mostly up to 28.7 µM
Summary of the method: as §1

[20] = system: P94_40; experiment: as above; conditions: P. falciparum in erythrocytes, SYBR Green DNA, 72 h; series mostly up to 28.7 µM
Summary of the method: as §1

[21] = at 28.7 µM (top of the series), parasite line A
[22] = at 28.7 µM (top of the series), parasite line B

CC(=O)NC[C@@H]1CN(c2ccc(N3CCOCC3)c(F)c2)C(=O)O1
inactive: Potency [1] | activity, negative = inhibition [2, 21] -12.2% | activity, negative = inhibition [2, 22] -9.57% | Potency [3] | Potency [4] | Potency [5] | Potency [6] | Potency [7] | Potency [8] | Potency [9] | Potency [10] | Potency [11] | Potency [12] | Potency [13] | Potency [14] | Potency [15] | Potency [16] | Potency [17] | Potency [18] | Potency [19] | Potency [20]

C=C[C@H]1CN2CCC1C[C@H]2[C@H](O)c1ccnc2ccc(OC)cc12 (stereo not given in full)
active: Potency ([2]; parasite line A) 141 nM | Potency ([2]; parasite line B) 141 nM | Potency [3] 178 nM | Potency [4] 224 nM | Potency [5] 1410 nM | Potency [6] 1120 nM | Potency [7] 794 nM | Potency [8] 708 nM | Potency [9] 1690 nM | Potency [10] 1070 nM | Potency [11] 2130 nM | Potency [12] 1690 nM | Potency [13] 1260 nM | Potency [14] 1000 nM | Potency [15] 1200 nM | Potency [16] 1350 nM | Potency [17] 631 nM | Potency [18] 953 nM | Potency [19] 794 nM | Potency [20] 1000 nM
inactive: Potency [1]

OCCN1CC(O)C(O)C(O)C1CO (stereo not given)
inactive: Potency [1] | activity, negative = inhibition [2, 21] 13.3% | activity, negative = inhibition [2, 22] 21.3% | Potency [3] | Potency [4] | Potency [5] | Potency [6] | Potency [7] | Potency [8] | Potency [9] | Potency [10] | Potency [11] | Potency [12] | Potency [13] | Potency [14] | Potency [15] | Potency [16] | Potency [17] | Potency [18] | Potency [19] | Potency [20]

CC(=O)N[C@H]1[C@H](O[C@@H]2c3ccc(c(Cl)c3)Oc3cc4cc(c3O[C@@H]3O[C@H](CO)[C@@H](O)[C@H](O)C3C)Oc3ccc(cc3Cl)C[C@H]3NC(=O)[C@@H](N)c5ccc(O)c(c5)Oc5cc(O)cc(c5)[C@H](NC3=O)C(=O)N[C@H]4C(=O)N[C@H]3C(=O)N[C@@H]2C(=O)N[C@@H](C(=O)O)c2cc(O)cc(O[C@H]4O[C@H](CO)[C@@H](O)C(O)[C@@H]4O)c2-c2cc3ccc2O)O[C@H](CO)[C@@H](O)[C@@H]1O (stereo not given in full)
inactive: Potency [1] | activity, negative = inhibition ([2]; at 12.8 µM (top of the series), parasite line A) -7.42% | activity, negative = inhibition ([2]; at 12.8 µM (top of the series), parasite line B) 7.54% | Potency [3] | Potency [4] | Potency [5] | Potency [6] | Potency [7] | Potency [8] | Potency [9] | Potency [10] | Potency [11] | Potency [12] | Potency [13] | Potency [14] | Potency [15] | Potency [16] | Potency [17] | Potency [18] | Potency [19] | Potency [20]

C/C1=C2/[N-]C(C(CC(N)=O)[C@@]2(C)CCC(=O)NCC(C)OP(=O)([O-])O[C@H]2[C@@H](O)[C@@H](n3cnc4cc(C)c(C)cc43)O[C@@H]2CO)[C@]2(C)N=C(/C(C)=C3N=C(/C=C4N=C1C(CCC(N)=O)C\4(C)C)[C@@H](CCC(N)=O)[C@]\3(C)CC(N)=O)[C@@H](CCC(N)=O)[C@]2(C)CC(N)=O.CC(=O)O.[Co] (stereo not given in full)
inactive: Potency [1] | activity, negative = inhibition [2, 21] -2.13% | activity, negative = inhibition [2, 22] -2.9% | Potency [3] | Potency [4] | Potency [5] | Potency [6] | Potency [7] | Potency [8] | Potency [9] | Potency [10] | Potency [11] | Potency [12] | Potency [13] | Potency [14] | Potency [15] | Potency [16] | Potency [17] | Potency [18] | Potency [19] | Potency [20]

O=C(O)CC(O)CC(O)/C=C/c1c(C2CC2)nc2ccccc2c1-c1ccc(F)cc1 (stereo not given)
inactive: Potency [1] | activity, negative = inhibition [2, 21] 5.32% | activity, negative = inhibition [2, 22] -2.35% | Potency [3] | Potency [4] | Potency [5] | Potency [6] | Potency [7] | Potency [8] | Potency [9] | Potency [10] | Potency [11] | Potency [12] | Potency [13] | Potency [14] | Potency [15] | Potency [16] | Potency [17] | Potency [18] | Potency [19] | Potency [20]

CN1[C@@H]2CC[C@@H]1CC(OC(=O)[C@H](CO)c1ccccc1)C2 (stereo not given in full)
inactive: Potency [1] | activity, negative = inhibition [2, 21] 1.09% | activity, negative = inhibition [2, 22] 2.23% | Potency [3] | Potency [4] | Potency [5] | Potency [6] | Potency [7] | Potency [8] | Potency [9] | Potency [10] | Potency [11] | Potency [12] | Potency [13] | Potency [14] | Potency [15] | Potency [16] | Potency [17] | Potency [18] | Potency [19] | Potency [20]

CC1(C)OC[C@@H]2O[C@@]3(C(=O)O)OC(C)(C)O[C@@H]3[C@@H]2O1
inactive: Potency [1] | activity, negative = inhibition [2, 21] 1.64% | activity, negative = inhibition [2, 22] 11.5% | Potency [3] | Potency [4] | Potency [5] | Potency [6] | Potency [7] | Potency [8] | Potency [9] | Potency [10] | Potency [11] | Potency [12] | Potency [13] | Potency [14] | Potency [15] | Potency [16] | Potency [17] | Potency [18] | Potency [19] | Potency [20]

C=CC1CN2CCC1CC2[C@@H](O)c1ccnc2ccc(OC)cc12 (stereo not given in full)
inactive: Potency [1]
active: Potency ([2]; parasite line A) 50.1 nM | Potency ([2]; parasite line B) 56.2 nM | Potency [3] 79.4 nM | Potency [4] 50.1 nM | Potency [5] 398 nM | Potency [6] 316 nM | Potency [7] 501 nM | Potency [8] 224 nM | Potency [9] 757 nM | Potency [10] 536 nM | Potency [11] 1070 nM | Potency [12] 426 nM | Potency [13] 1000 nM | Potency [14] 282 nM | Potency [15] 478 nM | Potency [16] 478 nM | Potency [17] 708 nM | Potency [18] 338 nM | Potency [19] 158 nM | Potency [20] 251 nM

CC(O)C(N)C(=O)O (stereo not given)
inactive: Potency [1] | activity, negative = inhibition [2, 21] 4.5% | activity, negative = inhibition [2, 22] 11.6% | Potency [3] | Potency [4] | Potency [5] | Potency [6] | Potency [7] | Potency [8] | Potency [9] | Potency [10] | Potency [11] | Potency [12] | Potency [13] | Potency [14] | Potency [15] | Potency [16] | Potency [17] | Potency [18] | Potency [19] | Potency [20]
